PABP FP inh – PABP-poly(A) binding inhibition; P11940; PABP-poly(A) RNA binding, fluorescence polarization; inhibition, % at 35 µM; 1% of 290,000 active; AID 2014;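 further: calls also rest on retests at 20 µM and on dose response follow-up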
eIF4H inh – inhibitors of RNA binding by human eIF4H; Q15056; eIF4H fluorescence polarization binding assay; inhibition, % at 35 µM; 0.94% of 290,000 active; AID 2012;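 further: calls also rest on retests at 20 µM and on dose response follow-up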
PABP1 MLLE inh – inhibitors of microRNA-mediated deadenylation, human PABP1 MLLE binding; P11940; GST-MLLE / FITC-PAM2 fluorescence polarization; inhibition, % at 20 µM; 0.36% of 360,000 active; AID 588489; in the data active means inhibition above about 35%, passing the limit was not always enough;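 further: plate controls were DMSO wells with GST-MLLE for no effect and wells lacking GST-MLLE protein for full effect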
Efflux pump inh – inhibitors of Candida antifungal efflux pumps expressed in yeast; S. cerevisiae Candida pump triplex, Nile Red efflux; inhibition, % at 10 µM; 0.44% of 330,000 active;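 active means plate passing quality check with inhibition over a set limit, or well fluorescence over plate mean plus 4 SD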;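 further: Nile Red retained in pooled yeast measured as flow cytometry median fluorescence; 0% = buffer negative control and 100% = Enniatin B positive control; higher means more Nile Red kept so more efflux inhibition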
ALR H2O2 inh – inhibitors of human sulfhydryl oxidase ALR | P55789 | purified ALR, DTT oxidation, H2O2 HRP-luminol luminescence | inhibition, % (no concentration beside the values) | 3.8% of 290,000 active;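 active means mean replicate inhibition above about 79%, with every replicate also reaching it, limit read from the data; inconclusive means only one of the two criteria met; inactive means mean below limit and not every replicate reaching it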
Target sequence (P55789 whole entry, looked up): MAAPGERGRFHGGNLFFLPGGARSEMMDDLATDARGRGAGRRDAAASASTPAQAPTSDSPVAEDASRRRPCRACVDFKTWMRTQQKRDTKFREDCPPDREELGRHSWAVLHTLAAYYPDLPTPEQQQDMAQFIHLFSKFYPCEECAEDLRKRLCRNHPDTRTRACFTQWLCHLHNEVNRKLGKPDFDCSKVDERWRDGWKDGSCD
SUMO HTRF inh – SUMOylation inhibition. P63279. HTRF SUMOylation assay, SAE1/SAE2 + UBC9, in vitro. inhibition, % at 35 µM. 0.36% of 290,000 active. AID 2006; in the data active means inhibition above about 50%, passing the limit was not always enough; inconclusive means no clear call, values can overlap the other calls
Target sequence (P63279 whole entry, looked up): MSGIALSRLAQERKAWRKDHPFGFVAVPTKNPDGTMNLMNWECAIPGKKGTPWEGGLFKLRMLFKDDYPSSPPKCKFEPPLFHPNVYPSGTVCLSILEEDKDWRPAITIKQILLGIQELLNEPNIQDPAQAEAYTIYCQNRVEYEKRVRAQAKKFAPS
Active calls of the source: *; ? = inconclusive; / = no result shown. Sampled rows, rich in hits. Any-hit rate of the full collection: about 4.7%. Unless noted, how the calls were made is not given here.

SMILES	PABP FP inh	eIF4H inh	PABP1 MLLE inh	Efflux pump inh	ALR H2O2 inh	SUMO HTRF inh
CCOC(=O)CSC1=Nc2ccccc2C2=NC(CC(=O)NCc3ccc(OC)cc3)C(=O)N12 (configuration not stated)	3	4	-45	0	10	26
O=C(/C=C/C(=O)N1CCc2ccccc2C1)N1CCc2ccccc2C1	16	9	14	0	85*	18
COc1ccc(OC)c(NC(=O)CSc2nnc(CNc3ccc(F)cc3)o2)c1	3	6	2	0	91*	11
Cc1ccc(S(=O)(=O)N2[C@@H](c3ccc(Cl)cc3)C(C(=O)O)=CC[C@H]2c2ccc(C(C)C)cc2)cc1	/	/	-5	0	95*	/
O=C(CN1CCCc2ccccc21)NC(=O)NCc1ccccc1	8	-3	-1	0	27	29
Cc1nnc(N2C(=O)C(O)=C(C(=O)c3ccco3)C2c2ccc(F)cc2)s1 (configuration not stated)	-18	?	34	0	71	16
CCc1ccc(CNc2ccc3c(c2)ncn3C)cc1	-3	-7	4	0	/	12
CCOC(=O)c1coc(C(=O)OCC)c1C(=O)OCC	/	/	1	/	/	/
CC(C)N1CCCC(C)(C(=O)Nc2ccccc2)C1 (configuration not stated)	/	/	10	/	/	/
O=C(C1CCN(S(=O)(=O)c2cccc3cccnc23)CC1)N1CCN(C2CCCC2)CC1	20	4	1	0	82*	5
CCCc1nc(SCC(=O)Nc2nc3c(s2)CCCC3)c2ccccc2n1	-6	-11	35	0	99*	8
CC(C)Cc1ccc(-c2cc3nc(NCCOc4ccccc4)ccn3n2)cc1	/	/	-18	/	/	/
O=C(CSCc1ccc(Cl)cc1Cl)Nc1c[nH]c(=O)[nH]c1=O	21	2	8	0	0	15
Cc1cc2c(ncn2Cc2ccccc2)c(N)c1C	-9	12	11	0	93*	-11
COc1cccc(-n2c(SCC(N)=O)nc3ccccc3c2=O)c1	5	58*	-70	0	4	11
CCOc1ccc(CN(C)CC(=O)Nc2ccc3c(c2)CCC3)cc1OC	3	76*	1	0	/	9
COc1cccc(CNc2ccc(S(=O)(=O)Nc3nccs3)cc2)c1O	-2	-3	4	0	93*	-2
COc1ccc(CNC(=O)CSCc2ccccc2Cl)cc1	7	3	14	-1	98*	-16
O=C(CCS(=O)(=O)c1ccccc1)NC1CCCCC1	-5	-13	-9	0	84*	2
O=C(Cn1cnc([N+](=O)[O-])n1)c1ccc(O)c(O)c1	3	13	-9	0	94*	-11
CCOC(=O)/C=C1\SCC(=O)N1CC(=O)Nc1cc(S(=O)(=O)N(C)C)ccc1C	/	/	-19	0	-6	/
COc1ccccc1NC(=O)CSc1nnc(-c2ccccn2)n1Cc1ccco1	1	0	-5	0	97*	-11
Cc1ccc(-c2ccc(C)c(N)c2C)c(C)c1N	-6	-17	-3	0	83*	13
CCC(C)/C(C)=N/NC(=O)c1ccc(COc2ccc(Cl)c(C)c2)cc1 (configuration not stated)	-8	-11	15	0	99*	-5
Cc1ccc(S(=O)(=O)N2CCOCC2)cc1C(=O)OCC(=O)NCCc1ccccc1	/	/	6	0	-10	/
SMILES	PABP FP inh	eIF4H inh	PABP1 MLLE inh	Efflux pump inh	ALR H2O2 inh	SUMO HTRF inh
CNC(=S)NNC(=O)c1sc2cc(C(F)(F)F)cnc2c1-c1cccnc1	6	-5	-28	0	88*	17
CCn1c(-c2ccc(N(C)C)cc2)nc2ccccc21	-2	-3	-5	0	99*	-3
C=CCNC(=O)CSc1nnc(-c2ccccn2)n1Cc1ccccc1	52*	?	5	0	2	25
CC1(OC(=O)C2CCCC2)C(=O)C=C2C=C3CCCN3C=C2C1=O (configuration not stated)	/	/	/	0	-33	/
O=C(Nc1cccc(-c2nc3ccccc3s2)c1)c1cc(-n2cnnc2)ccc1Cl	-6	-5	-38	0	-10	12
COc1ccc(C(=O)CSc2nccn2C)c(OC)c1	2	17	4	1	73	6
CC1(C)Oc2ccc3ccc(=O)oc3c2[C@H](O)[C@H]1O	/	/	1	0	1	/
Cc1ccccc1NC(=O)/C(C#N)=C/c1ccc(-c2ccc(Cl)c(C(=O)O)c2)o1	12	17	-14	0	-10	-2
CCOC(=O)c1c(OCC)[nH]c2ccc(O)cc12	-5	0	-7	0	87*	11
O=c1[nH]nc(Br)c(=O)n1C(c1ccccc1)c1ccccc1	/	/	-1	/	/	/
C[C@H](CO)N1C[C@H](C)[C@@H](CN(C)S(=O)(=O)c2cn(C)cn2)Oc2c(NS(=O)(=O)c3cccs3)cccc2C1=O	/	/	1	1	/	/
CCOc1ccc(C(=O)N(Cc2ccccc2)c2cccc(C)c2)cc1OC	10	3	-10	0	-1	0
CCN(CC)c1ccc(C2C3CCCCC3(O)CCN2CC(=O)N2CCCCC2)cc1 (configuration not stated)	-2	-5	-1	0	99*	10
Cc1cccc(-n2c(O)c(C=Nc3ccc(O)cc3)c3ccccc3c2=O)n1	-5	6	-12	0	99*	15
Nc1nc(CN2CCN(c3cccc(Cl)c3)CC2)nc(N2CCCc3ccccc32)n1	-3	-12	-18	0	0	-13
COCCn1c(SCC(=O)NCC2CCCO2)nc2c(c1=O)SCC2 (configuration not stated)	-8	12	126*	0	-1	7
Cc1ccc(C)c(S(=O)(=O)N2CCC(c3nc4c(nnn4Cc4ccc(F)cc4)c(=O)[nH]3)CC2)c1	-10	-13	-8	0	/	3
O=C(CCN1CCCCC1)NNC(=S)NC(=O)c1ccc(Br)cc1	4	33	13	0	99*	-15
Cc1cc(=O)c(C(=O)Nc2cccc(C(=O)NC3CC3)c2)nn1-c1ccccc1	/	/	-20	/	/	/
CN(Cc1ccccc1)S(=O)(=O)c1ccc(NC(=S)NC(=O)C(C)(C)C)cc1	-1	2	36*	0	0	-8
Cc1ccc(C(=O)O)cc1-c1ccc(/C=C2\SC(=O)N(CC(=O)Nc3ccccc3)C2=O)o1	43	49	-21	0	0	85*

Source: PubChem (several laboratories)
